Only some compounds are listed: those with a hit (about 5.4% of all), similar ones and a draw of the others.
Calb FLC: affects C. albicans growth with fluconazole | C. albicans CaCi-2 (fluconazole-resistant clinical isolate) + fluconazole, Alamar Blue growth, 48 h | growth inhibition, % (test concentration not listed) | actives 0.57% (n = 300,000) | AID 1979;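 active means growth inhibition above about 58% in most replicates, limit read from the data, passing the limit was not always enough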;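 further: all wells also contain fluconazole at 8 µg/ml as a sub-toxic cotreatment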
ALR inh: blocks human ALR sulfhydryl oxidase activity; P55789; purified ALR, DTT oxidation, H2O2 HRP-luminol luminescence; inhibition, % (no concentration beside the values); actives 3.8% (n = 290,000);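 active means mean replicate inhibition above about 79%, with every replicate also reaching it, limit read from the data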
CSC inhib: cancer stem cell inhibition. cancer stem cell-like cells viability, luminescence. inhibition, % at 7.5 µM. actives 1.1% (n = 300,000); in the data active means inhibition above about 75%; tested in HMLE shEcad cells
PP5 primary: inhibitors of human protein phosphatase 5 (PP5). purified PP5c, OMFP substrate fluorescence. inhibition, % at 6.7 µM. actives 0.18% (n = 320,000). AID 1987;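 active means inhibition above the campaign's mean inhibition across all tested compounds plus 3 SD, cut at about 9.5% in these data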
PP1 inh: PP1-alpha (human) inhibition in PP5 counter-screen; AID 2235; inhibition, % at 6.7 µM; purified PP1alpha, OMFP fluorescence; actives 0.9% (n = 320,000); P62136;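 active means inhibition above the mean inhibition of all tested compounds plus 3 SD, computed separately for each screening campaign, cut at about 15% in these data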
Target sequence (P62136 whole entry, looked up): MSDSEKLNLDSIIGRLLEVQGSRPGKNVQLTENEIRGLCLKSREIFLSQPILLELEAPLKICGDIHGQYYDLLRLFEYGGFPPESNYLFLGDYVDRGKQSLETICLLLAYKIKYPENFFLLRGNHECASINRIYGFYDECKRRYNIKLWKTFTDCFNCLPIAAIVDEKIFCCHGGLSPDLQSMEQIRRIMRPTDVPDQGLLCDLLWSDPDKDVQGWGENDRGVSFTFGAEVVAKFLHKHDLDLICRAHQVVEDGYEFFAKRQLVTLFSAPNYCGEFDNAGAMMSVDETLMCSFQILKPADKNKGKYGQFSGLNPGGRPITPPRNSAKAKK
A number is an active result; - = inactive; ? = inconclusive; . = no result shown.

SMILES	Calb FLC	ALR inh	CSC inhib	PP5 primary	PP1 inh
CN(C)C(/C=C/Nc1cccc(Br)c1)=C(C#N)C#N	-	-	-	-	-
COc1ccc(NS(=O)(=O)c2ccc(O)c(NC(=O)c3cc4c(C)nn(-c5ccc(F)cc5)c4s3)c2)cc1	-	-	113.9	-	-
Cc1ccc(NC(=O)c2ccc(Cn3cc(Cl)cn3)o2)c(C)c1	-	-	-	-	-
Cc1cc(C)cc(NC(=O)CSc2nc3nc(C)cc(C)c3c(=O)[nH]2)c1	.	99.1	.	-	-
Cc1ccc2ncnc(Nc3ccc(C)c(C)c3)c2c1	-	-	80	-	-
O=C(NC(=S)Nc1ccc2[nH]c(=O)[nH]c2c1)c1cncc(Br)c1	-	-	-	-	-
Cc1cc(C)n2cc(CSc3nc4ccccc4[nH]3)nc2n1	-	99	-	-	-
Cn1c(-c2ccc(Br)cc2)cnc1NCc1cccnc1	?	-	-	-	-
CCN(CC)CC(=O)Nc1ccc2c(c1)N(C(=O)CN(CC)CC)c1ccccc1CC2	-	-	-	-	-
C/C(=N\Nc1ccc(Cl)c(C(=O)O)c1)c1cccs1	-	-	-	-	-
CN1CCN(Cc2cc(COCc3ccccc3)c3cccnc3c2O)CC1	109.5	.	-	-	22.4
Cc1nnsc1NC(=O)OCc1ccccc1Cl	-	-	-	-	-
Cc1cc(=O)[nH]c(N/N=C/c2ccc(-c3ccc(F)cc3)o2)n1	-	-	75	-	-

High-throughput results from PubChem BioAssay.
